# Sampled rows, rich in hits. Any-hit rate of the full collection: about 2%.
# M1 PAM parental: nonselective calcium activators in parental CHO-K1 cells, primary screen, counter-screen for M1 PAM project, cell-based, Fluo-8 calcium fluorescence, full deck, 1536-well. activation, % at 3 µM. ATP EC20; 0% at ATP EC20, 100% at ATP max. hit rate 0.02% among 360,000;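 active = activation above the run cutoff, the mean activation of all test compounds plus 3 SD, cut at about 40% in these data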;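 note: peak over basal fluorescence ratio in a 140 s read after ATP addition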
# CHRM4 PAM: human M4 muscarinic receptor positive allosteric modulators, primary screen, CHO-K1 cells, Fluo-8 calcium fluorescence. hit rate 0.4% among 360,000. AID 624126, 2012. Muscarinic acetylcholine receptor M4 (Homo sapiens), P08173. CHO-K1 hM4/Gqi5, ACh EC20; 0% = ACh EC20, 100% = maximal ACh. activation, % at 3 µM;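 active = activation above its plate's cutoff, the mean activation of sample wells plus 3 SD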
# Target sequence (P08173 whole entry, looked up): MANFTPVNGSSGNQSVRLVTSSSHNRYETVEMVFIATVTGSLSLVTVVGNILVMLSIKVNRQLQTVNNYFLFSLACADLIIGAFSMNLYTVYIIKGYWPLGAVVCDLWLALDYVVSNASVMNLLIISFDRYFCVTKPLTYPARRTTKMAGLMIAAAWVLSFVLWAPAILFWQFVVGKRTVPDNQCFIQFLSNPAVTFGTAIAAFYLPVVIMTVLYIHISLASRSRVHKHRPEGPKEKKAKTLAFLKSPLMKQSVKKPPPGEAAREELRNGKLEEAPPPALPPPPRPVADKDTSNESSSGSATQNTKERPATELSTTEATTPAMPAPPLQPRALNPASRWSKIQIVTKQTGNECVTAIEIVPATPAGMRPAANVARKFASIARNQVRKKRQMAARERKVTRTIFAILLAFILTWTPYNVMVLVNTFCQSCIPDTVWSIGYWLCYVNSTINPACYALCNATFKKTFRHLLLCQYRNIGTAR
# CHRM4 antagonist: human M4 muscarinic receptor antagonists, primary screen, CHO cells, Fluo-8 calcium fluorescence; Muscarinic acetylcholine receptor M4 (Homo sapiens), P08173; CHO-hM4 cells, ACh EC80; inhibition, % at 3 µM; hit rate 0.73% among 360,000; AID 624125, 2012;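 active = inhibition above its plate's cutoff, the mean inhibition of sample wells plus 3 SD, cut at about 27% in these data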;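 note: 0% = acetylcholine EC80 with DMSO and 100% = DMSO without agonist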
# CHRM4 agonist: human M4 muscarinic receptor agonists, primary screen, CHO-K1 cells, Fluo-8 calcium fluorescence; Muscarinic acetylcholine receptor M4 (Homo sapiens), P08173; CHO-K1 hM4/Gqi5; vehicle 0%, full acetylcholine response 100%; activation, % at 3 µM; hit rate 0.14% among 360,000; AID 624127, 2012;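 active = activation above the run mean over all test wells plus 3 SD, cut at about 32% in these data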;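 note: peak over basal fluorescence ratio per well then scaled between controls; 0% = DMSO wells and 100% = acetylcholine at EC100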
# M1 ag parental: counter-screen for M1 agonists: effect in parental CHO-K1 cells. Fluo-8 calcium fluorescence; scaled to maximal ATP response, vehicle zero. activation, % at 3 µM. hit rate 0.48% among 360,000; in the data active = activation above about 15%;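 note: untransfected CHO-K1 host cells lacking M1 receptor as counterscreen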
# CHO-K1 Ca antag: nonselective inhibitor or artifact in parental CHO-K1 cells; inhibition, % at 3 µM; ATP-induced calcium, Fluo-8 fluorescence; AID 602250; hit rate 0.6% among 360,000;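 active = inhibition above a per-plate cutoff, the plate's mean sample inhibition plus 3 SD, cut at about 24% in these data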;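 note: 0% = DMSO plus EC80 ATP and 100% = DMSO alone without ATP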
# * = called active by the depositor.
SMILES,M1 PAM parental,CHRM4 PAM,CHRM4 antagonist,CHRM4 agonist,M1 ag parental,CHO-K1 Ca antag
Cc1ccnc(NS(=O)(=O)c2ccc(NS(C)(=O)=O)cc2)n1,17,10,11,1,1,-13
CCC(=O)Nc1ccc(N2CCN(C(=O)c3ccccc3C)CC2)cc1,18,10,3,1,0,-6
O=C(OCc1cc2ccccc2[nH]c1=O)c1cccc([N+](=O)[O-])c1,9,-3,-12,0,0,-10
COc1ccccc1C(NC(=O)C1CCCCC1)c1c(O)ccc2ccccc12 (centres undefined),16,-4,5,0,20*,3
O=[N+]([O-])c1cc(-n2cnnn2)ccc1N1CCC(Cc2ccccc2)CC1,-3,-12,25,-1,0,25*
C/C(=N\Nc1ccc(C(=O)O)cc1)c1ccc2c(c1)Nc1ccccc1S2,3,-11,1,4,6,-11
CC(C)(C)C(=O)OC/C(N)=N/OC(=O)c1ccc(Cl)cc1,23,0,1,1,16*,-9
CC(=O)c1cc(Cl)ccc1OCc1cccc(S(=O)(=O)N2CCOCC2)c1,-4,-16,-6,23,16*,6
COc1cccc(/C=C/C(=O)Nc2ccc3nc4n(c(=O)c3c2)CCCC4)c1OC,-9,9,-5,4,1,2
Cc1ccsc1/C=c1\sc2ncnn2c1=O,3,6,-4,0,0,1
O=C(NCC(c1cccs1)N1CCOCC1)c1ccccc1NS(=O)(=O)c1cccc([N+](=O)[O-])c1 (centres undefined),18,-2,-6,7,8,-14
CC(C)(C)Nc1nc2nonc2nc1NC(C)(C)C,12,-15,4,17,16*,-1
Cc1ccc(C(=O)NNC(=S)NC(=O)c2ccco2)cc1,-9,-7,0,25,21*,2
Cc1ccc(Nc2nc(N)nc(N)c2N=O)cc1C,10,5,-13,3,0,-2
COc1ccc(Cl)cc1NC(=O)CN(C)C(=O)c1cc(-c2ccncc2)nc2ccccc12,-5,-14,13,33*,10,3
CC[N+]1(C)CCC(=C2c3ccccc3CC(=O)c3sccc32)CC1 (centres undefined),13,-29,99*,1,0,5
c1ccc(-c2cn3ccccc3n2)cc1,-5,1,0,2,-1,-4
COc1ccc(NC(=O)Nc2ccc([N+](=O)[O-])cc2)cn1,-15,-9,0,22,16*,18
CCC(C)N1C(=O)C2C(C(=O)Nc3cccc(OC)c3)C3C=CC2(O3)C1C(=O)NC1CCCCC1C (centres undefined),-4,-6,-2,1,-1,28*
COC(=O)[C@H](NCc1ccc(OC)c(B(O)O)c1)C(C)C,6,2,-3,1,0,-7
O=C1NC(=Nc2ccccc2)S/C1=C\c1cccnc1,9,-1,-4,2,2,-6
CCCc1nnc(NC(=O)CCC(=O)N2CCN(Cc3ccc(F)cc3)CC2)s1,-2,1,-14,3,0,-11
CC(CN(C)C)CN1c2ccccc2Sc2ccccc21 (centres undefined),0,-18,82*,9,1,10
COc1cccc(-c2nc(Cl)nc3cc(Cl)ccc23)c1,-1,-5,10,0,0,-6
C/C(=N\NC(=O)c1ccc(Cl)cc1)c1cccs1,15,22*,-9,1,1,-16
SMILES,M1 PAM parental,CHRM4 PAM,CHRM4 antagonist,CHRM4 agonist,M1 ag parental,CHO-K1 Ca antag
Cc1ccc(C(=O)Nc2cccc3[nH]c(C(F)(F)F)nc23)cc1,0,1,-3,10,17*,-1
Cc1coc2cc3oc(=O)c(CCC(=O)NC4CC4)c(C)c3cc12,-16,-1,4,13,11,28*
O=C(Nc1ccccc1)c1cc(C2CCCN(C(=O)c3cccs3)C2)on1 (centres undefined),-9,3,-15,3,0,24*
CCN(CC)c1ncnc2c1ncn2Cc1c(Cl)cccc1Cl,-6,22*,-9,1,0,19
C=CC[C@@H](CC(=O)NCCO)C(=O)N[C@@H](C)COC(=O)[C@H](CC=C)CC(=O)OC(C)(C)C,-6,-4,0,1,0,9
COc1cccc(CN2CCC2(C)C(=O)Nc2cccc3cccnc23)c1F (centres undefined),10,-3,-6,0,-1,-9
O=C(c1ccc(S(=O)(=O)Nc2ccccc2F)cc1)N1CCC1,5,2,5,0,0,-10
O=C(COC(=O)Cc1cccc(C(F)(F)F)c1)NCc1ccco1,11,32*,-19,0,0,-15
Cn1c(CNC(=O)C2CCCCC2)cc2cc(Cl)ccc21,17,17*,10,16,6,6
S=C(NCc1ccccc1)NCc1cccc(Cl)c1,10,-6,-7,4,3,60*
CN(C)CCCCOc1ccccc1-c1ccccc1,-7,-12,23,4,0,24*
COc1ccccc1Nc1nc2cc(C)ccc2cc1C#N,14,-6,3,0,16*,10
COc1ccc(C2CC=C(C(C)=O)CN2S(=O)(=O)c2ccc(C)cc2)cc1 (centres undefined),7,-7,-11,8,4,5
COc1ccc(/C=C/C(=O)NCC(=O)N/N=C(/CCC(=O)O)c2ccccc2)cc1,-23,-3,30*,4,0,-1
COc1ccc(CCNC(=O)C/C(C)=N/NC(=O)c2ccc([N+](=O)[O-])cc2Cl)cc1OC,-3,3,-20,1,0,5
CCOC(=O)C1=C(C)OC(N)=C(C#N)C1c1cc(F)ccc1F (centres undefined),16,-2,30*,1,0,-23
Cc1ccccc1C(=O)NC1CCN(CC(=O)Nc2c(C)cccc2C)CC1,17,29*,-7,3,0,7
CC(NCCC(c1ccccc1)c1ccccc1)c1ccccc1 (centres undefined),14,-16,45*,9,2,4
COc1cc(O)oc1C=Nc1ccc(Cl)cc1Cl,12,1,7,0,0,-8

# Compound activity as filed in PubChem.
